Results filed as inconclusive are left out. Entries that show only a call come without a potency. Calls of active or inactive are those of the source. Calls come from the whole dose curve; as a rule, active = well fitted cell-killing curve with a large enough effect in the repeat runs; inconclusive = weak or mixed curves; inactive = flat fitted curve, though single readings scatter.
Test: qHTS assay to identify small molecule antagonists of the estrogen receptor beta (ER-beta) signaling pathway - cell viability counter screen (AID 1259382); note: nearly all actives have a fitted effect of over 55% in size
Conditions: ER-beta-UAS-bla HEK293T viability, CellTiter-Glo luminescence, 16 h; series mostly up to 92.4 µM
Source text: U.S. Tox21 Program National Center for Advancing Translational Sciences [NCATS] NIH Chemical Genomics Center [NCGC] U.S. Environmental Protection Agency [EPA] National Institutes of Environmental Health Sciences [NIEHS] National Toxicology Program [NTP] U.S. Food and Drug Administration [FDA] Tox21 Assay Overview: Estrogen receptor (ER), a nuclear hormone receptor, plays an important role in development, metabolic homeostasis and reproduction. Two subtypes of ER, ER-alpha and ER-beta, have similar expression patterns with some uniqueness in both types. Endocrine disrupting chemicals (EDCs) and their interactions with steroid hormone receptors like ER causes disruption of normal endocrine function. To identify the compounds that inhibit ER signaling, an ER-beta-UAS-bla GripTite cell line (Life Technologies, Madison, WI, USA) containing a beta-lactamase reporter gene under the control of an UAS response element was used to screen Tox21 10K compound library. The cytotoxicity of the Tox21 compound library against the ER-beta-bla cell line was tested in parallel by measuring the cell viability using CellTiter-Glo assay in the same wells.
Tox21 Assay Protocol Summary: ER-beta-UAS-bla HEK293T cells were dispensed at 2,000 cells/4 uL of assay medium containing 2% charcoal stripped FBS per well into black wall/clear-bottom 1536-well plates using a Multidrop Combi (ThermoFisher Scientific, Waltham, MA) dispenser. After the assay plates were incubated at a 37C and 5% CO2 for 6 hr, 23 nL of compounds dissolved in DMSO, positive controls or DMSO only was transferred to the assay plate by a Pintool station (Kalypsys, San Diego, CA), followed by addition of 1 uL (1nM as final concentration) of 17-beta-estradiol (E2) in assay medium using a Flying Reagent Dispenser (FRD, Aurora Discovery, San Diego, CA). The plates were incubated at 37C and 5% CO2 for 16 hr. Then 1 uL of LiveBLAzer B/G FRET substrate was added using a Flying Reagent Dispenser, the plates were incubated at room temperature for 2 hours, and fluorescence intensity was measured by an Envision plate reader (PerkinElmer, Shelton, CT). For cell viability readout that measures cytotoxicity, 4 uL/well of CellTiter-Glo reagent was added into the assay plates using a FRD. After 30 min incubation at room temperature, the luminescence intensity in the plates was measured using a ViewLux (PerkinElmer) plate reader.
Potency is the fitted concentration of half-maximal effect.

SMILES | Potency | activity change, negative = cytotoxicity
C/C=C1\[C@H]2C=C(C)C[C@]1(N)c1ccc(=O)[nH]c1C2 | inactive | –
CC(C)CCCCCOC(=O)CS | inactive | –
Nc1ccc(-c2ccc(F)cc2)cc1 | inactive | –
O=C(N[C@@H](Cc1ccccc1)[C@@H](O)C(=O)N1C[C@@H](O)[C@@H](O)C1)c1cc2cc(Cl)ccc2[nH]1 | inactive | –
O=c1c2ccccc2oc2ccccc12 | inactive | –
CCCC(=O)OCc1ccccc1 | inactive | –
CCCCCC1CCC(=O)O1 (stereo not given) | inactive | –
Sc1nc(S)nc(S)n1 | inactive | –
CCOC(C)OCC | inactive | –
O=[N+]([O-])c1cccc(I)c1 | inactive | –
S=c1[nH][nH]c(=S)s1 | inactive | –
Cc1ccc(Cl)c(OCC(O)CNC(C)(C)C)c1 (stereo not given) | inactive | –
CC(C)CCCCCCCOC(=O)c1ccc(C(=O)OCCCCCCCC(C)C)c(C(=O)OCCCCCCCC(C)C)c1 | inactive | –
O=Cc1ccc([N+](=O)[O-])cc1 | inactive | –
CCOc1ccc(NC(C)=O)cc1N | inactive | –
O=C(Cl)c1cc(Cl)cc(Cl)c1 | inactive | –
Cc1cc(SC2=C(O)C[C@@](CCc3ccc(N)cc3)(C(C)C)OC2=O)c(C(C)(C)C)cc1CO | inactive | –
CCOc1ccc2c(c1)C(C)CC(C)(C)N2 (stereo not given) | inactive | –
Clc1ccccc1-c1nc(-c2ccncc2)no1 | inactive | –
O=C(NC1CCN(CCc2c[nH]c3ccccc23)CC1)c1ccccc1 | inactive | –

SMILES | Potency | activity change, negative = cytotoxicity
CC(C)CC(C)(C)C | 31.8 µM (active) | –
Nc1nc(Cl)nc2c1ncn2[C@H]1C[C@H](O)[C@@H](CO)O1 | inactive | –
FC(F)(Cl)C(F)(Cl)Cl | inactive | –
O=C(O)c1ccc(O)c(O)c1 | inactive | –
CCCCC(CC)COCCC#N (stereo not given) | inactive | –
COc1ccc(/C(C)=C/C(=O)O)c(OC)c1 | inactive | –
CC(=O)OCC(=O)[C@@]1(O)CC[C@H]2[C@@H]3CCC4=CC(=O)C=C[C@]4(C)[C@@]3(F)[C@@H](O)C[C@@]21C | inactive | –
CC(CCl)OC(C)CCl (stereo not given) | inactive | –
CC(Cc1ccccc1)(NC(=O)CN)c1ccccc1 (stereo not given) | inactive | –
CC(=O)Nc1cccc(N)c1 | inactive | –
COC=O | – | 10.9% [at 8.39 µM] (inactive)
CC(CC(C#N)(c1ccccc1)C(C)C)N(C)C (stereo not given) | inactive | –
Cc1ccc(S(=O)(=O)NC(=O)NC2CCCC2)cc1 | inactive | –
CC(C)=CCCC(C)C=O (stereo not given) | inactive | –
O=Cc1ccc(Cl)c([N+](=O)[O-])c1 | inactive | –
COc1ccnc2c1CCCCC2S(=O)c1nc2ccccc2[nH]1 (stereo not given) | inactive | –
COc1ccc(CN(CCN(C)C)c2ncccn2)cc1 | inactive | –
C=CC(C)CCC=C(C)C (stereo not given) | inactive | –
CC(C)=CCC[C@H](C)CCO | inactive | –
CCOc1ccccc1O | inactive | –

Reference: PubChem BioAssay (Tox21)
